In PubChem BioAssay (NCI):
The panel holds about 83,000 compounds, 20% with a hit somewhere; the sample as a whole holds those more often.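 Negative percent growth values reflect cell death: -40 means 40% of the cells present at the start died, and -100 means all died.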 Unmarked numbers belong to inactive results. Calls of active or inactive are those of the source. Rule for the calls: active = growth percent below 10; inactive = the rest.

tested on: MDA-MB-435 melanoma; experiment: NCI-60 one-dose screen, 48 h (100 = growth as untreated, 0 = no growth, -100 = all killed); conditions: 10 µM unless noted

Compound | growth
CCCCCCNC(=O)Oc1ccc(/C(=C(\C)c2ccccc2)c2ccc(OCCCN(C)C)cc2)cc1 | 48.3%
CN1CCN(CCNc2nccc(-c3c(-c4cccc(O)c4)nc4sccn34)n2)S1(=O)=O | 29.2%
NC(=NCCCOc1ccc(F)cc1)Nc1ccc(Cl)cc1 | 46.8%
Cc1cc(Cl)nc(N(CCNc2ccnc3cc(Cl)ccc23)Cc2ccccn2)n1 | 61.7%
COc1ccc(-c2cnc3c(-c4cccc5cnccc45)cnn3c2)cc1 | 62.9%
CCOC(=O)c1cc(C#N)n2ccc3ccccc3c12 | 99.1%
N#CC(C(=O)/C(=N/NC(=O)c1ccccc1O)C(C#N)c1ccccc1)c1ccccc1 (centres undefined) | 24.1%
N#C/C(=C\c1cccc(C#N)c1)c1ccccc1 | 100%
Cc1nc2ccc(Cl)cn2c1-c1nnc(SCc2ccc([N+](=O)[O-])cc2)o1 | 61.2%
CCN(CC)CCn1c(=O)c2cc(OC)c(OC)cc2c2ccc3cc4c(cc3c21)OCO4 | 50.4%
COc1ccc2nc(-c3ccc(-c4noc(-c5cc(OC)c(OC)c(OC)c5)n4)cc3)[nH]c2c1 | 39.1%
O=C1C=CC(=O)N1c1cccc(Cl)c1 | 101%
O=C(O)c1ccc2c(c1)C(=O)N(Cc1ccccc1)C2=O | 106%
O=C(Cc1ccccc1)NNc1nc(Cl)nc(N2CCN(C(c3ccccc3)c3ccccc3)CC2)n1 | 100%
O=C(/C=C/c1c(-c2ccc(Cl)cc2)nn(-c2ccccc2)c1C(F)(F)F)c1ccc(Cl)cc1 | 97.9%
O=C1Nc2ccccc2/C1=C\c1c(-c2ccc(F)cc2)nc2ccccn12 | -21.1% (active)
COc1cc(C2C3=C(COC3=O)N(CCO)c3cc4c(cc32)CCC4)cc(OC)c1OC (centres undefined) | -9.03% (active)

Compound | growth
CC(c1ccccc1)C(C(=O)c1ccccc1)c1ccccc1 (centres undefined) | 110%
C#Cc1cccc(NC(=O)Nc2cccc(NC(=O)CCl)c2)c1 | -39.8% [8.25 µM] (active)
COc1cc(-c2cc(-c3ccc(N(C)C)cc3)nc(N3CCOCC3)c2C#N)cc(OC)c1OC | 4.97% (active)
C=CCn1c(-c2ccc(-c3nc4ccc(C)cc4[nH]3)cc2)n[nH]c1=S | 98.1%
COc1cc(CC(=O)n2ncc3ccc(N)cc32)cc(OC)c1OC | 65.3%
COC(=O)C(CC=O)C(=O)C(=O)Nc1cccc(C(F)(F)F)c1 (centres undefined) | 107%
CCNc1nc2ccc(Nc3ccnc4cc(Cl)ccc34)cc2[nH]1 | 93.1%
Cc1cc2c(c(C)c1Cl)C(=O)/C(=C/c1ccc(O)c(O)c1)O2 | 106%
O=C1/C=C/[C@@H](O)[C@@H]2C[C@@H](O)C[C@H]2/C=C/CCC[C@H](CCc2cccc3ccccc23)O1 | 6.06% (active)
COc1cc2c(cc1OC)C(=O)/C(=C/c1cc(C)c(O)c(C)c1)S2 | -9.36% (active)
Cc1ccc(-n2c3c(c(-c4ccccc4)c2-c2ccccc2)C2=NCCN2C=N3)cc1 | 97.8%
NS(=O)(=O)c1ccc(CCn2c(SCC(=O)c3ccc(Cl)cc3)nc3ccccc3c2=O)cc1 | 102%
COc1cc(NC(=O)CSc2nc3ccc(C)cc3c(=O)n2Cc2ccccc2)cc(OC)c1OC | 67.3%
CN1[C@@H]2CC[C@H]1/C(=C\c1ccccc1)C(=O)/C2=C/c1ccccc1 | 25%
Cc1ccc(C(=O)/C(=C/c2ccc([N+](=O)[O-])cc2)SCc2ccc(Cl)cc2)cc1 | 78.1%
CSc1nc2sc3cccc(Cl)c3n2c(=N)c1C#N | 104%
Cc1c2cc[nH]c(=O)c2c(C)c2c1[nH]c1cc(OCCN3CCN(C)CC3)ccc12 | 4.54% (active)
